# Source: PubChem BioAssay
# GSH fluor = compound fluoresces at 488/530 nm on GSH beads; hit rate 0.25% among 190,000; GSH beads flow cytometry, compound fluorescence 488/530 nm; active compounds read high; fluorescence (KMESF) at 10 µM; in the data active means fluorescence above about 89;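 further: glutathione beads carrying GST-tagged Bcl family fusion proteins plus one bare bead set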
# RGS4-Gao reg = human RGS4-Galphao interaction regulation; hit rate 0.33% among 220,000; Multiplexed bead flow cytometry, RGS4-Galphao binding; actives lie on both sides; P09471; AID 1415; binding response (% of control), % at 10 µM; in the data active means binding response below about 49% or above about 150%; inactive means in between;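 further: fluorescent Galphao activated with aluminum fluoride binding bead-coupled RGS4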
# Avidin fluor = avidin bead compound fluorescence profile; Avidin beads, compound fluorescence 488/530 nm, flow cytometry; active compounds read high; hit rate 0.38% among 220,000; fluorescence (KMESF) at 10 µM; in the data active means fluorescence above about 47
# RGS16-Gao = RGS16-Galphao interaction regulator (human) | O15492+P09471 | bead-based flow cytometry RGS16-Galphao binding, fluorescence; actives lie on both sides | binding response (% of control), % at 10 µM | hit rate 0.38% among 220,000 | AID 1441;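 further: Galphao activated by GDP with aluminum fluoride before binding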
# RGS7-Gao = modulates binding of RGS7 to human Galphao; binding response (% of control), % at 10 µM; AID 1439; hit rate 0.35% among 220,000; Multiplexed bead flow cytometry; actives lie on both sides; in the data active means binding response below about 49% or above about 150%; inconclusive means no clear call, values can overlap the other calls; inactive means in between;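 further: fluorescent Galphao held in activated GDP-AlF4 state binding bead-coupled RGS7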
# RGS8-Gao reg = modulates binding of RGS8 to human Galphao; P09471; multiplexed bead flow cytometry; actives lie on both sides; response (percent of control binding), % at 10 µM; hit rate 0.34% among 220,000; AID 1423; in the data active means response below about 60% or above about 140%; inactive means in between;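 further: Galphao activated as the GDP aluminium fluoride complex binding bead-coupled RGS8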
# RGS4-Gao HTS = RGS4-Galphao interaction regulator (human); shares compounds with RGS16-Gao; multiplexed bead flow cytometry, RGS–Galpha-o binding; RGS4–Galpha-o binding response, % at 10 µM; hit rate 99% among 1,600;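 further: fluorescently labeled Galpha-o bound to GDP with aluminium fluoride binding biotinylated RGS beads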
# Avidin counter = counter-screen: compounds disrupting biotin binding to avidin beads; AID 1783; inhibition, % at 10 µM; shares compounds with RGS16-Gao; streptavidin beads, fluorescein-biotin binding, flow cytometry; 1,700 tested, under 10 active;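 active means inhibition above 50%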;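 further: median green fluorescence of gated singlet beads compared with DMSO control wells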
# RGS8-Gao confirm = RGS8-Galphao interaction regulation, single point confirmation | shares compounds with RGS16-Gao | bead-based flow cytometry RGS8-Galphao binding, fluorescence; actives lie on both sides | binding response (% of control), % at 10 µM | hit rate 3% among 1,700 | AID 1836; in the data active means binding response below about 72% or above about 130%; inactive means in between;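 further: Galphao activated as GDP AlF4 complex before binding bead RGS8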
# RGS7-Gao confirm = confirmation of regulators of human RGS7-Galphao interaction; shares compounds with RGS16-Gao; bead-based flow cytometry RGS7-Galphao binding; actives lie on both sides; response (percent of control binding), % at 10 µM; hit rate 7.8% among 1,700; AID 1837; in the data active means response below about 75% or above about 130%; inactive means in between;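 further: fluorescent Galphao activated with GDP and aluminum fluoride binding bead-coupled RGS7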
# RGS16-Gao conf = confirmation of regulators of human RGS16-Galphao interaction | shares compounds with RGS16-Gao | bead-based flow cytometry, RGS16-Galphao binding; actives lie on both sides | response (% of control binding), % at 10 µM | hit rate 4% among 1,700 | AID 1838; in the data active means response below about 74% or above about 130%; inactive means in between;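 further: Galphao activated as the GDP aluminium fluoride complex binding bead-coupled RGS16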
# RGS4-Gao confirm = RGS4-Galphao interaction regulation, single point confirmation | shares compounds with RGS16-Gao | RGS4-Galphao binding, multiplexed bead flow cytometry; actives lie on both sides | binding response (% of control), % at 10 µM | hit rate 4% among 1,700 | AID 1840; in the data active means binding response below about 74% or above about 130%; inactive means in between
# RGS19-Gao single = RGS19-Galphao interaction regulation, single point confirmation; response (percent of control binding), % at 10 µM; AID 1841; shares compounds with RGS16-Gao; bead-based flow cytometry RGS19-Galphao binding; actives lie on both sides; hit rate 5% among 1,700; in the data active means response below about 50% or above about 160%; inactive means in between
# Target sequence (P09471 whole entry, looked up): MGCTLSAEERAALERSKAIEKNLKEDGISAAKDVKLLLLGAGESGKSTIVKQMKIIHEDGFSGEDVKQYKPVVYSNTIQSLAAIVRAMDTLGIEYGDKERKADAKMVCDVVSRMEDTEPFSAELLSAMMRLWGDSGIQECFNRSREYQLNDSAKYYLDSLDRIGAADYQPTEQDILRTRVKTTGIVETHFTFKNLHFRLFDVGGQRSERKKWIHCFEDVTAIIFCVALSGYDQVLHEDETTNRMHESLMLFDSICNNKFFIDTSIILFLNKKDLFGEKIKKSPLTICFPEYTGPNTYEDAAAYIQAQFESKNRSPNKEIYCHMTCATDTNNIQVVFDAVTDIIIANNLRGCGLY
# Target sequence (P49795 whole entry, looked up): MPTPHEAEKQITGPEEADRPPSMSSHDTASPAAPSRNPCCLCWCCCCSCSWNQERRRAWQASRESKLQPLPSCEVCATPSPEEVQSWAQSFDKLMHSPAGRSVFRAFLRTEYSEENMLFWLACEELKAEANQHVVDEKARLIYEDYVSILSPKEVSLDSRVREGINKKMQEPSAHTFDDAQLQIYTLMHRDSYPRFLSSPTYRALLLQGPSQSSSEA
# A number is an active result; . = inactive; ? = inconclusive; / = no result given; [ ] = another dose, or the depositor's remark. Sampled rows, rich in hits. Any-hit rate of the full collection: about 1.2%. Unless noted, how the calls were made is not given here.
SMILES,GSH fluor,RGS4-Gao reg,Avidin fluor,RGS16-Gao,RGS7-Gao,RGS8-Gao reg,Avidin counter,RGS8-Gao confirm,RGS7-Gao confirm,RGS16-Gao conf,RGS4-Gao confirm,RGS19-Gao single,others
CC(C)CC(=O)NC1(C(F)(F)F)C(=O)N(CC(C)C)C2=C1C(=O)CC(C)(C)C2 (stereo unspecified),.,164.9[activator],.,.,169.0[activator],154.9[activator],.,.,.,.,.,.,
O=C(Nc1nnc(CCN2CCCCC2)s1)c1ccccc1Cl,.,.,.,.,.,.,/,/,/,/,/,/,
NC1=NC(=O)/C(=C/c2cn(Cc3ccccc3)c3ccccc23)S1,.,.,.,.,.,.,/,/,/,/,/,/,
CCOC(=O)N=Nc1c(O)n(C)c2ccccc12,.,.,121,.,185.7[activator],.,.,.,65.5,.,71.8,.,RGS4-Gao HTS=137.2
COc1ccc(CN2CCN(S(=O)(=O)c3ccc(F)cc3)CC2)c(OC)c1OC,.,.,.,.,.,.,/,/,/,/,/,/,
CCOC(=O)/C=C(\C)Sc1cc(O)c2ccccc2c1O,/,.,.,11,?,50,/,/,/,/,/,/,RGS4-Gao HTS=81
COC(=O)c1sccc1NC(=O)c1cc(C)on1,.,.,/,/,.,.,.,.,.,.,.,.,
Clc1ccc(N/N=C/c2ccncc2)cc1Cl,.,.,.,198.8[activator],.,.,.,.,.,.,.,.,RGS4-Gao HTS=108.9
Oc1oc(-c2ccc(Br)cc2)nc1C=Nc1ccc(Br)cn1,.,.,.,.,.,146[activator],.,.,.,.,.,.,RGS4-Gao HTS=134
Cc1ccc(NC(=O)CO/N=C(\N)c2nonc2N)cc1C,.,.,.,25,.,.,.,.,.,.,.,.,RGS4-Gao HTS=92
COc1ccc(C(=O)Nc2ccc(S(=O)(=O)N3CCOCC3)cc2)cc1OC,.,.,.,.,.,.,/,/,/,/,/,/,
CCCn1c(SCC(=O)Nc2ccccc2Oc2ccccc2)n[nH]c1=O,.,.,.,-28,.,.,.,.,.,.,.,.,RGS4-Gao HTS=78
CCOC(=O)C1(CCc2ccccc2)CCN(C(=O)c2cnc(C)cn2)CC1,.,.,.,.,.,.,/,/,/,/,/,/,
CC(C)(C)CC(=O)O/N=C(\N)c1ccccn1,.,.,.,.,.,.,/,/,/,/,/,/,
C[C@H](NC(=O)c1nc[nH]c1C(=O)N[C@H](C)c1ccccc1)C(=O)OC(C)(C)C,.,25,.,16,17,21,.,.,.,.,.,.,
CN(c1ccccc1C(=O)O)S(=O)(=O)c1ccc2c3c(cccc13)C(=O)N2,.,.,.,.,.,.,/,/,/,/,/,/,
CCOc1ccc(N2C(=O)/C(=C/c3cccs3)N(C)C2=S)cc1,.,.,.,.,.,.,/,/,/,/,/,/,
O=C(O)C[C@@H](O)C(=O)O,.,.,.,.,.,.,/,/,/,/,/,/,
CC(C(=O)NC(=O)NCc1ccccc1)N1C(=O)c2ccccc2C1=O (stereo unspecified),.,.,/,/,/,/,.,.,.,.,.,.,
Fc1ccc(C(Nc2ccccn2)c2c[nH]c3ccccc23)cc1 (stereo unspecified),.,.,.,.,.,141[activator],.,.,.,.,.,.,RGS4-Gao HTS=125
O=C(Nc1ccc(C2=NCCN2)cc1)c1ccc(C(=O)Nc2ccc(C3=NCCN3)cc2)c(Cl)c1,/,199[activator],.,.,?,143[activator],.,.,.,.,.,.,
N#CC1=C(N)N=C(SCc2ccccc2)C(C(N)=O)C12CCCCC2 (stereo unspecified),.,.,.,.,.,142.5[activator],/,/,/,/,/,/,RGS4-Gao HTS=108.0
